High-throughput results from PubChem.
Only some compounds are listed: those with a hit (about 27% of all), similar ones and a draw of the others.
CYP2C19 inh: blocks human cytochrome P450 2C19. CYP2C19 Supersomes, luciferin-H EGE luminescence, 30 min. inhibition, % at 5 µM. hit rate 21% among 96,000. AID 778;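 active = CYP2C19 inhibition above a set limit at 5 µM in the primary screen, cut at about 50% in these data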;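 note: plate controls were negative control wells for no effect and 2.5 mM tranylcypromine positive control for full effect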
Target sequence (P33261 whole entry, looked up): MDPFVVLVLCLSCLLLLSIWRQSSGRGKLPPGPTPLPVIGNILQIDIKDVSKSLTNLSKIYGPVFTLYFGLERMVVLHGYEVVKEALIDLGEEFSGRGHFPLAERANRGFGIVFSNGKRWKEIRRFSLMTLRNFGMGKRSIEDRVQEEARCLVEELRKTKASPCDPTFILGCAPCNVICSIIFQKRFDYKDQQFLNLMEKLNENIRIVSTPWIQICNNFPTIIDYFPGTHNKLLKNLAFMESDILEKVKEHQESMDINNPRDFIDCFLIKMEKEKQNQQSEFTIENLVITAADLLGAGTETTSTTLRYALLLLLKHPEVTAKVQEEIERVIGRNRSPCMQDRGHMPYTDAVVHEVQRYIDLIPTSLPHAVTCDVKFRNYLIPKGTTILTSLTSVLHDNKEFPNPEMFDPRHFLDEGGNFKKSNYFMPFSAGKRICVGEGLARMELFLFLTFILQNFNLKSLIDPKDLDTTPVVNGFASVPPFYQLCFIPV
sEH act: increases human soluble epoxide hydrolase activity. P34913. purified human sEH enzymatic activity, activator screen. activation, % at 2 µM. hit rate 0.04% among 91,000; in the data active = activation above about 37%
sEH inhibitor: soluble epoxide hydrolase (human) inhibition; inhibition, % at 2 µM; hit rate 0.34% among 91,000; recombinant human sEH enzymatic activity assay; P34913; in the data active = inhibition above about 80%
CYP2C9 act: activators of human CYP2C9. hit rate 1.4% among 96,000. AID 1024. activation factor at 5 µM. recombinant CYP2C9, luciferin-H conversion, luminescence; active compounds read high; factor 1 = untreated enzyme, 0 = blocked. P11712;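 active = activation factor of 2 or more for CYP2C9 at a 5 µM dose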;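 note: 0 = sulfaphenazole-blocked wells and 1 = vehicle-only wells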
CYP2C19 act: activators of human cytochrome P450 2C19; 96,000 tested, under 10 active; activation factor at 5 µM; recombinant CYP2C19, luciferin-H EGE luminescence; active compounds read high; 0 = fully inhibited enzyme, 1 = untreated enzyme; P33261; AID 1025;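 active = activation factor of at least 2 at 5 µM in the primary screen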;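 note: 0 = wells with 2.5 mM tranylcypromine and 1 = vehicle-only wells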
CYP2C9 inhib: blocks human cytochrome P450 2C9 | CYP2C9 Supersomes, luciferin-H conversion, luminescence | AID 777 | inhibition, % at 5 µM | hit rate 20% among 96,000;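 active = blocking of liver enzyme CYP2C9 beyond about 50% at 5 µM, limit read from the data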
* = called active by the depositor; x = no result given.

SMILES	CYP2C19 inh	sEH act	sEH inhibitor	CYP2C9 act	CYP2C19 act	CYP2C9 inhib
COc1cc(Br)cc(CN2CCN(C)CC2)c1O	2	-8	9	1.1	1	-7
O=C1C2CCN(CC2)C1Cc1ccc(OCCOc2ccccc2)cc1 (stereo not given)	-15	-5	7	1.1	1.1	-9
CC(=O)c1cccc(OCC(O)CN2CC=C(c3ccccc3)CC2)c1 (stereo not given)	55*	-6	5	0.5	0.4	51*
COc1cc(CN2CCN(c3cc(C)ccc3C)CC2)ccc1O	56*	-11	10	0.7	0.4	33
COC(=O)C(O)(c1ccc(NC(=S)NC(=O)c2ccccc2)cc1)C(F)(F)F (stereo not given)	9	-10	12	0.5	0.9	50*
CCC(=Nc1ccc(OC)cc1OC)c1c(O)n(C)c(=O)n(C)c1=O	10	-10	8	0.9	0.9	10
COc1ccc2c(c1)CC1(CN2C)C(=O)NC(=O)N(c2ccc(F)cc2)C1=O (stereo not given)	19	8	-6	0.3	0.8	71*
COc1ccc(N2C(=O)CC(=O)NC2=O)cc1	6	-2	5	0.9	0.9	11
COc1cc(NC(=O)CN2C3CCC2CC(O)(c2cccnc2)C3)cc(OC)c1 (stereo not given)	9	3	-1	0.9	0.9	8
CCCCCCCSc1cc(OC)c(CCNC)cc1OC	81*	2	-1	1	0.2	2
O=c1c2ccccc2nc(N2CCCC2)n1-c1ccc(Cl)cc1	67*	x	x	0.9	0.3	13
Cc1cc2c(s1)NC(=O)CN=C2c1cccs1	50*	-4	6	0.6	0.5	41
COc1ccc(-n2c(O)c(C(C)=NCCN3CCNCC3)c(=O)[nH]c2=O)cc1	-10	-15	17	1.1	1.1	-8
CCn1c(O)c(C(c2ccccn2)c2c(O)n(CC)c(=S)[nH]c2=O)c(=O)[nH]c1=S	-3	8	-11	0.9	1	9
CCCC12CN3CC(CCC)(CN(C1)C3c1ccccn1)C2=O (stereo not given)	-15	-12	13	1.2	1.1	-16
CCOC(=O)[C@]1(C#N)[C@@H]2C=CC(C(C)=O)=CN2[C@@H](C(N)=O)[C@@H]1c1ccsc1	28	-4	7	0.7	0.7	26
Nc1ccc2c(c1)oc1ccccc12	22	1	2	0.8	0.8	21
CN(C)c1ccc(NC(=O)CN2C(=O)CN=C(c3ccccc3)c3cc(Cl)ccc32)cc1	96*	12	-14	0.3	0	65*
O=C1C2(c3ccccc3)CN3CN(C2)CC1(c1ccccc1)C3	55*	-14	17	1.2	0.5	-21
CCOC(=O)c1c(/N=C/c2c(O)n(-c3ccc(F)cc3)c(=S)[nH]c2=O)sc2c1CCCC2	-10	-2	3	0.6	1.1	37
FC(F)(F)c1cccc(-n2nnnc2C2(N3CCOCC3)CCCCC2)c1	57*	-3	6	0.7	0.4	26
Cc1ccc2c(c1)N(CCC(=O)N1CCC3(CC1)OCCO3)C(=O)CO2	95*	-8	7	1.8	0	-77
O=C(CN1C(=O)CCSc2ccccc21)N1CCC2(CC1)OCCO2	4	-5	6	1.1	1	-12
Cc1ccc(-n2nc(C)cc2NC(=O)COc2cc(C)cc3oc(=O)c4c(c23)CCC4)cc1	25	-2	4	0.2	0.8	80*
CC(=NCCCN1CCCCC1)c1c(O)n(Cc2ccccc2)c(=O)[nH]c1=O	41	-3	1	0.4	0.6	59*
SMILES	CYP2C19 inh	sEH act	sEH inhibitor	CYP2C9 act	CYP2C19 act	CYP2C9 inhib
CCSc1cc(C2C(C#N)=C(N)Oc3n[nH]c(C)c32)c(C)o1 (stereo not given)	92*	3	-5	0.3	0.1	67*
CN1C(=O)N(C)C(=O)C2(Cc3c(nc4ccccn4c3=O)N3CCC(Cc4ccccc4)CC32)C1=O (stereo not given)	-3	x	x	0.9	1	14
Cc1ccc(C)c(C2(O)CC(C)N(C)CC2C)c1 (stereo not given)	-16	x	x	1.1	1.2	-11
Cc1cccc(N2C(=O)NC(=O)C3(Cc4cc(C)ccc4N(C)C3)C2=O)c1 (stereo not given)	13	10	-10	0.4	0.9	63*
Cc1ccc(-n2c(O)c(C=NC3CCCC3)c(=O)[nH]c2=O)c(C)c1	94*	-2	4	0.9	0.1	10
CCC(=NCCCn1ccnc1)c1c(O)n(Cc2ccccc2)c(=O)[nH]c1=O	94*	16	-15	0	0.1	97*
CCCCCCn1c(O)c(C(C)=NC)c(=O)[nH]c1=O	83*	4	0	0.4	0.2	61*
CCN1CCN(Cc2cc(Br)ccc2O)CC1	22	0	-2	1.3	0.8	-33
CNCCc1nc(N)n[nH]1	-8	3	0	1.1	1.1	-9
COc1cccc(C2C([N+](=O)[O-])=C(N)Oc3c2c(=O)oc2ccccc32)c1 (stereo not given)	11	14	-12	0.9	0.9	14
Cc1ccc(C(c2nnnn2Cc2ccccc2)N2CC=C(c3ccc(F)cc3)CC2)cc1 (stereo not given)	70*	-5	8	0.5	0.3	50*
CC(C)CC1C(C#N)=C(N)Oc2c1c(=O)oc1ccccc21 (stereo not given)	28	-4	6	0.2	0.7	77*
CCOc1ccc(-n2c(O)c(C=NCCCn3ccnc3)c(=O)[nH]c2=O)cc1	-13	7	-7	0.6	1.1	43
CCCCCCN=C(C)c1c(O)n(Cc2ccccc2)c(=O)[nH]c1=O	-11	11	-12	0.8	1.1	20
O=c1[nH]c(=S)n(Cc2ccco2)c(O)c1C=NCc1cccs1	23	14	-19	0.4	0.8	59*
O/N=C/c1c[nH]c2ccccc12	5	5	-4	1.1	1	-15
Cc1ccc(C2(O)CCN3CCCCC32)cc1 (stereo not given)	-8	-8	9	1.1	1.1	-14
Cc1ccccc1C1=NCC(=O)N(CC(=O)NCc2ccco2)c2sc3c(c21)CCCC3	66*	7	-7	0.2	0.3	84*
O=C(COc1ccc2ccccc2c1)N1CCN(Cc2c[nH]c3ccccc23)CC1	19	2	-5	0.8	0.8	22
CN(C)C(=O)Oc1ccc(Cl)c2ccccc12	73*	-7	8	2.1*	0.3	-106
COc1cc(C)c(CN2CCN(c3ccccc3)CC2)cc1C	56*	6	-6	0.9	0.4	6
O=C(c1cc(-c2cccnc2)nc2ccc(Cl)cc12)N1CCC2(CC1)OCCO2	9	-4	7	0.8	0.9	17
